# The whole screen tested about 360,000 compounds, of which about 6,200 (1.7%) were called active. Many of the other results were omitted from the sample, so actives are more common in it than they were. Values without a mark were called inactive.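 The calls were made as follows: active = inhibition of at least 50% at 20 µM; inactive = the rest.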
# Assay: inhibition of PEG-3 promoter activity – cell-based, HeLa, luciferase luminescence, primary screen (AID 588405)
# Conditions: HeLa PEG-Prom luciferase reporter, overnight, at 20 µM, stronger effect = higher value
row,Structure (SMILES),inhibition
1,CCCc1ccc(C(O)c2ncc(-c3cccc(OC)c3)[nH]2)cc1 (stereo not given),-5.53%
2,COc1ccc(OC)c(C(O)c2nc3ccccc3n2C)c1 (stereo not given),0.26%
3,Clc1cccc(-c2nc(NCC3CCCO3)c3ccccc3n2)c1 (stereo not given),17.2%
4,Cc1onc(NC(=O)c2ccc([N+](=O)[O-])o2)c1Br,14.7%
5,COc1ccc(CN(C)C(=O)c2cc(-c3ccc(C)cc3C)nc3ccccc23)c(OC)c1OC,75.3% (active)
6,CCOc1cc2[nH]c(=S)n(Cc3ccc(C(=O)NCCOC)cc3)c(=O)c2cc1OCC,9.27%
7,Nc1nc(CSc2nnnn2-c2ccccc2)nc(Nc2ccccc2)n1,6.46%
8,O=[N+]([O-])c1ccc(CN2CC(N3CCC(c4ccccc4)CC3)CS2(=O)=O)cc1 (stereo not given),10%
9,COc1cc(C=C(OC(C)=O)c2ccc3c(c2)OCO3)cc(OC)c1OC,7.01%
10,CN(CC1CCCO1)S(=O)(=O)c1ccc(C(=O)Nc2ccc(F)cc2)cc1 (stereo not given),21.5%
11,Cc1cccc(-c2cnc(C(O)c3cc(C)cc(C)c3)[nH]2)c1 (stereo not given),15.8%
12,CC1(Oc2cccc(F)c2)CCN(Cc2ccccc2OC(F)F)C1 (stereo not given),2.93%
13,CCc1nc2c(OCCc3cccc(OC)c3)cccn2c1N(C)C(=O)c1ccc(C)cc1,5.31%
14,O=C(CCn1c(=S)[nH]c2cc3c(cc2c1=O)OCO3)NCc1ccc(Cl)cc1,9.93%
15,O=C(O)c1cc([N+](=O)[O-])c(Nc2cccc3ccccc23)c([N+](=O)[O-])c1,5.86%
16,COc1cccc2sc3cc(NCC[C@@H]4CCCN4C)ccc3c(=O)c12,-254%
17,Cc1ccc(-c2nc3ccc(Cl)cn3c2Cc2ccccc2)cc1,-130%
18,COc1ccc(NC(=O)c2cc(=O)[nH]c3ccccc23)cc1S(=O)(=O)N1CCOCC1,-0.23%
19,O=C1Oc2ccccc2C(=O)/C1=C/c1ccccc1O,69.8% (active)
20,CCCCc1nc2ccc(F)cc2cc1C,6.65%
21,OC[C@@H]1CN(Cc2ccc3c(c2)OCO3)C[C@H](n2cnc3c(NCc4ccco4)ncnc32)O1,-2.19%
22,c1ccc(Cc2c(-c3ccco3)nc3c4ccccc4ccn23)cc1,-310%
23,CNC[C@H](CC1CCCCC1)NC[C@H](NCCC1CCCC1)[C@H](C)O,73.8% (active)

row,Structure (SMILES),inhibition
1,CCc1ccc2c(c1)NC(=O)C2(C)Cc1ccc(OC(F)(F)F)cc1 (stereo not given),32.7%
2,Cc1ccc(NC(=O)N2CCC(C(=O)NCc3ccc(F)cc3)CC2)cc1,6.32%
3,CC1(C(=O)Nc2cccc3c2CCCC3)CCN1C(=O)C1(c2ccccc2)CC1 (stereo not given),11.5%
4,CCNC(=O)C1(C)CCCN(Cc2noc(-c3ccccc3OC)n2)C1 (stereo not given),2.68%
5,O=C(O)C#Cc1cccc2ccccc12,12.5%
6,CSCCC(c1nnnn1Cc1ccccc1)N1CCN(C/C=C/c2ccccc2)CC1 (stereo not given),11.4%
7,CC(=O)Nc1ccc(-c2csc(NC(=O)Nc3ccccc3)n2)cc1,102% (active)
8,CC1(C(=O)O)CCN1C(=O)/C=C/c1ccccc1 (stereo not given),-2.65%
9,CC1C(=O)N(Cc2ccccc2)c2ccccc2N1C(=O)c1ccccc1 (stereo not given),21.3%
10,CCc1nc2c(OCCOc3ccccc3)cccn2c1N(C)C(=O)c1cccs1,30.3%
11,Nc1ncnc2c1ncn2[C@@H]1O[C@H](C(=O)NS(=O)(=O)c2c(Cl)nc3sccn23)[C@@H](O)[C@H]1O,8.22%
12,C#CCCOC(=O)N1C2=NC(C(=O)OC)=C(C(=O)OC)[C@@H]3N(C)c4ccc(OC)cc4[C@]23C[C@H]1C(=O)OC,-3.24%
13,CCCNC(=O)C1(C)CCN(C(=O)c2ccc(F)cc2Cl)C1 (stereo not given),1.51%
14,O=C(O)Cc1ccc(NCc2ccccc2Cl)cc1,-84.7%
15,Cc1nc(C(F)(F)F)ccc1C(=O)N1CCC1(C)C(=O)NS(=O)(=O)c1ccccc1 (stereo not given),11.6%
16,CCOC(=O)C1=C(CN2CCc3ccccc32)NC(=O)NC1c1cccc([N+](=O)[O-])c1 (stereo not given),43.4%
17,CCOc1ccc(CCN2C(=S)N([C@@H](CC(C)C)CN3CCC[C@@H]3CN3C(=S)NC[C@@H]3Cc3ccc(O)cc3)C[C@@H]2CC(C)C)cc1,14.2%
18,COc1ccc(/C=C2\SC(=S)N(CCC(=O)N3CCOCC3)C2=O)cc1OC,-27.5%
19,O=C(N/N=C/c1ccccn1)C12CC3CC(CC(C3)C1)C2,-8.28%
20,CNc1cnc(-c2cc(OC)c(OC)c(OC)c2)cn1,-13.3%
21,COC(=O)Cn1nc(-c2ccccc2)c2cc(Cl)ccc21,13.3%
22,COc1cc(SC)ccc1C(=O)Nc1nc(C)cs1,99.9% (active)
23,CCOC(=O)Nc1ccc2c(c1)N(C(=O)CN1CCN3CCCC3C1)c1ccccc1CC2 (stereo not given),0.5%

row,Structure (SMILES),inhibition
1,CCN1CCN(c2nc(Nc3cc(OC)ccc3OC)nc(Nc3cc(OC)ccc3OC)n2)CC1,52.3% (active)
2,CC1(C(=O)NCc2ccc3c(c2)OCO3)CCN1CCc1ccccc1 (stereo not given),-5.32%
3,CCC(C)N(C(=O)CSc1nnnn1-c1ccccc1OC)C1CCS(=O)(=O)C1 (stereo not given),6.27%
4,COc1ccc(-c2nn(-c3ccccc3)cc2/C=C2/SC(=S)N(CCCC(=O)O)C2=O)c(C)c1,60.7% (active)
5,O=C(CCl)N(Cc1cccc([N+](=O)[O-])c1)c1cccc(Cl)c1,109% (active)
6,CSc1n[nH]c(=S)n1N,12.2%
7,CCOC(=O)c1ccccc1NC(=O)CSc1nc2c(sc(=S)n2CC)c(=O)[nH]1,8.72%
8,COc1ccc(-c2ccc(C(=O)NCCN3CCOCC3)c3occc23)c(C)c1,-2.5%
9,Cc1ccc(-c2ccc(=O)n(CC(=O)NCCCN3CCCCC3)n2)cc1,5%
10,Cc1nc2c(OCc3cccc(Cl)c3)cccn2c1N(C)CC1CC1,-12.2%
11,O=C(C1CCN(c2nnc(-n3cccc3)s2)CC1)N1CCc2ccccc2C1,14.8%
12,CN(C)c1ccc(Nc2c3c4c(cccc4n(C)c2=O)C(=O)c2ccccc2-3)cc1,54.9% (active)
13,Cc1cccc(C(=O)OC(C)CN2CCN(C)CC2)c1 (stereo not given),-101%
14,Cc1ccc(-c2nn(C(C)(C)C)c3ncnc(N)c23)cc1,55.2% (active)
15,C=C1C(=O)[C@]23C[C@H]1CCC2[C@@]1(C)C(C[C@@H]3O)[C@](C)(C(=O)O)CC[C@@H]1O (stereo not given in full),3.91%
16,O=C1c2ccccc2C2=Nc3ccccc3SC(c3ccccc3F)C12 (stereo not given),50.8% (active)
17,CS(=O)(=O)c1cccc(-c2ccc3nncn3c2)c1,-2.9%
18,Cc1cc2oc(=O)cc(CN(C)Cc3ccccc3)c2cc1Cl,-133%
19,Cc1ccc(CN2CC(N3CCC(Cc4ccccc4)CC3)CS2(=O)=O)cc1 (stereo not given),15.9%
20,Cc1c(C(=O)NCc2ccc(C#N)cc2)sc(=O)n1Cc1ccc(C(=O)N(C)C)cc1,7.87%
21,CN(C)CCN1CCN(c2cc(-c3cccc(Cl)c3)nc3ccnn23)CC1,7.56%
22,CCOc1ccc(Nc2nc(Cl)nc(N3CCN(c4ccc(OC)cc4)CC3)n2)cc1,22.4%
23,Cc1nnsc1S(=O)(=O)Cc1ccccc1Cl,14.5%

row,Structure (SMILES),inhibition
1,CCN(CC)CCOc1ccc2c(c1)C(=NNC(=O)c1ccccn1)c1cc(OCCN(CC)CC)ccc1-2,109% (active)
2,O=C(NC1CCCC1)C1CCN(C(=O)Nc2cccc(Cl)c2)CC1,17%
3,COc1ccccc1C(=O)COC(=O)COc1ccc(C#N)cc1,10.1%
4,CC1(C(=O)NS(=O)(=O)Cc2cccc(Cl)c2)CCN1C(=O)Cc1ccccc1 (stereo not given),8.1%
5,CCOC(=O)C1=CCC(c2ccc(F)cc2)N(S(=O)(=O)c2ccc(C)cc2)C1 (stereo not given),18.4%
6,Cc1cc(C)nc(S/C=C/C(=O)c2ccccc2)n1,109% (active)
7,CC(=O)C1=CCC(c2ccccc2)N(S(=O)(=O)c2ccc(C)cc2)C1 (stereo not given),7.17%
8,O=C(CC1Oc2ccccc2NC1=O)NCCCN1CCN(Cc2ccccc2)CC1 (stereo not given),1.93%
9,CCN(C(=O)COc1ccc(C(=O)c2ccccc2)cc1)c1ccccc1,2.39%
10,CCOC(=O)/C(=N\Nc1ccccc1[N+](=O)[O-])c1csc(Nc2ccccc2)n1,20.3%
11,CC=CCn1c(SCCCc2ccccc2)nc2c1c(=O)[nH]c(=O)n2C,0.45%
12,OC[C@@H]1CN(C2CCCC2)C[C@H](n2cnc3c(NC4CCC4)ncnc32)O1,4.02%
13,CCN(CC(=O)NC1CCS(=O)(=O)C1)c1nc(-c2cccnc2)nc2ccccc12 (stereo not given),-4.15%
14,O=C(CCl)Nc1cccc(CP(=O)(c2ccccc2)c2ccccc2)c1,22.4%
15,O=C(C[C@H]1C/C=C\C[C@@H](NC(=O)OCC2c3ccccc3-c3ccccc32)C(=O)O[C@@H](c2ccccc2)CNC1=O)N[C@H](CO)Cc1ccccc1,67.1% (active)
16,Cc1nc2c(OCC(=O)C(C)(C)C)cccn2c1N(C)Cc1cccs1,-4.66%
17,O=C(Nc1cccc2ccccc12)c1[nH]c(-c2ccccc2)c2c1C(=O)N(C1CC1)C2=O,52.8% (active)
18,CCOC1=C2CN(S(=O)(=O)c3ccc(C)cc3)[C@H](c3cccs3)C[C@H]2[C@H]2C(=O)N(c3ccccc3)C(=O)[C@H]2C1,-59.4%
19,Cc1ccc(-n2c(-c3ccc(Cl)cc3)n[nH]c2=S)cc1,17.7%
20,Cc1cc(Br)ccc1NC(=O)c1cnc(N2CCN(c3ccccn3)CC2)c2ccccc12,64.2% (active)
21,COc1ccc(NC(=O)C(C)SCc2ccccc2)cc1 (stereo not given),-27.6%

# From PubChem BioAssay AID588405 (Sanford-Burnham Center for Chemical Genomics, 2011)
